Data taken from PubChem BioAssay AID651949 (Broad Institute, 2012).
Potency and affinity values are given separately. Calls of active or inactive are those of the source.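 How the source made its calls: active means compounds lowering cell ATP signal whose fitted half-maximal concentration is at most twice the top tested dose; inconclusive means flat curve with 30 to 70% signal loss, or poor fit; inactive means the rest.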

experiment: viability loss in HEK293T cells – cell-based, CellTiter-Glo luminescence, dry powder, set 6, cytotoxicity control, dose response (AID 651949); conditions: CellTiter-Glo ATP luminescence, 48 h; series mostly up to 26 µM

| Compound | outcome |
| --- | --- |
| c1ccc(-n2cc(CSc3nnc(C4CCCC4)o3)nn2)cc1 | inactive |
| c1ccc(CSc2nnc(-c3cccnc3)o2)nc1 | inactive |
| N#Cc1cccc(-c2nnc(SCc3ccccc3)o2)c1 | inactive |
| Clc1ccc(-c2nnc(SCc3ccccn3)o2)cc1 | inactive |
| CS(=O)(=O)c1cccc(CSc2nnc(-c3ccccc3)o2)c1 | inactive |
| c1ccc(CSc2nnc(-c3ccccc3)s2)cc1 | inactive |
| COCCSc1nnc(-c2ccccc2)o1 | inactive |
| COc1cccc(-c2nnc(SCc3ccccc3)o2)c1 | inactive |
| c1ccc(-c2nnc(SCc3ccncc3)o2)cc1 | inactive |
| CCSc1nnc(-c2ccccc2)o1 | inactive |
| c1ccc(Sc2nnc(-c3ccccc3)o2)cc1 | inactive |
| N#Cc1cccc(CSc2nnc(-c3ccccc3)o2)c1 | inactive |
| c1ccc(CSc2nnc(-c3ccncc3)o2)nc1 | inactive |
| CSc1nnc(-c2ccccc2)o1 | inactive |
| c1ccc(Cn2cc(CSc3nnc(-c4ccccc4)o3)nn2)cc1 | inactive |
| c1ccc(-c2nnc(SC(c3ccccc3)c3ccccc3)o2)cc1 | inactive |
| Fc1ccccc1-c1nnc(SCc2ccccc2)o1 | inactive |
| FC1(F)CN(CCSc2nnc(-c3ccccc3)o2)C1 | inactive |
| FC(F)(F)Oc1ccccc1CSc1nnc(-c2ccccc2)o1 | inactive |
| c1ccc(CNc2nnc(-c3ccccc3)o2)cc1 | inactive |

| Compound | outcome |
| --- | --- |
| FC(F)(F)c1cccc(-c2nnc(SCc3ccccc3)o2)c1 | inactive |
| c1ccc(COc2nnc(-c3ccccc3)o2)cc1 | inactive |
| COc1cccc(CSc2nnc(-c3ccccc3)o2)c1 | inactive |
| Clc1ccc(CSc2nnc(-c3ccccc3)o2)cc1 | inactive |
| c1ccc(-c2nnc(SCc3ccccn3)o2)cc1 | inactive |
| c1ccc(CSc2nnc(-c3ccc(-c4ccccc4)cc3)o2)cc1 | inactive |
| c1ccc(Cn2cc(CSc3nnc(C4CCC4)o3)nn2)cc1 | inactive |
| CS(=O)(=O)c1ccc(-c2nnc(SCc3ccccc3)o2)cc1 | inactive |
| c1ccc(-c2nnc(SC3CCCCC3)o2)cc1 | inactive |
| FC(F)(F)c1cccc(CSc2nnc(-c3ccccc3)o2)c1 | inactive |
| Fc1ccc(-c2nnc(SCc3ccccc3)o2)cc1 | inactive |
| Cc1ccccc1CSc1nnc(-c2ccccc2)o1 | inactive |
| FC(F)(F)Oc1cccc(-c2nnc(SCc3ccccc3)o2)c1 | inactive |
| Cc1cccc(-c2nnc(SCc3ccccc3)o2)c1 | inactive |
| Cc1nnc(SCc2ccccc2)o1 | inactive |
| Fc1ccc(Cn2cc(CSc3nnc(C4CCCC4)o3)nn2)cc1 | inactive |
| Brc1ccc(-c2nnc(SCc3ccccn3)o2)cc1 | inactive |
| Fc1ccc(CSc2nnc(-c3ccncc3)o2)cc1 | inactive |
| COc1ccccc1CSc1nnc(-c2ccccc2)o1 | inactive |
